High-throughput results (PubChem)
AmpC inh no detg = inhibitors of E. coli AmpC beta-lactamase without detergent. P00811. AmpC nitrocefin hydrolysis, absorbance 480 nm, 0.0001% Triton. Potency, µM (titrated, usually from 57.1 µM), for the others: at the highest dose activity change, negative = inhibition, most hits filed as inhibitors. 330,000 tested, 0.52% active. AID 485341;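 further: plate controls were no compound for no effect and no enzyme for full effect; nearly all actives have a fitted effect of over 20% in size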
Target sequence (P00811 whole entry, looked up): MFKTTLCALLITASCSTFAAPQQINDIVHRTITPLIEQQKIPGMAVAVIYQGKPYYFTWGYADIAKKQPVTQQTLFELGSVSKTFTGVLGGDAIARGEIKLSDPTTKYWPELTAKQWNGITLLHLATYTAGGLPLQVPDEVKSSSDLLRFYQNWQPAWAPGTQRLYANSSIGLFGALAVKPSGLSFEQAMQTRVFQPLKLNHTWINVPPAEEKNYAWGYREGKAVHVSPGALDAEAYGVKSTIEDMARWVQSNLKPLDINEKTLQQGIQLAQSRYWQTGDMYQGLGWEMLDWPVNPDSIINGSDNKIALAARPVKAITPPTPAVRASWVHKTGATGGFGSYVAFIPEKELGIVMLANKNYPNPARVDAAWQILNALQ
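AmpC (5.3 nM in the dispensed reagent) in 20 mM phosphate pH 7.0 with 0.01% (detergent screen) or 0.0001% Triton X-100 was preincubated with compounds for 15 min at room temperature. Nitrocefin was then added from an 800 uM solution, and hydrolysis was followed at 480 nm.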
AMA1-RON2 inh = AMA1-RON2 (P. falciparum) interaction inhibition; AlphaScreen AMA1-biotinylated RON2 peptide binding; Potency, µM (series often up to 58.2 µM), for inactives: top-dose activity change, negative = inhibition, usual class: inhibitors; 360,000 tested, 0.2% active; AID 720542;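 further: 0% = vehicle wells and -100% = peptide control; nearly all actives have a fitted effect of over 45% in size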
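AMA1 (3D7) with his tag at 25 nM final met compounds first, then biotinylated RON2 peptide at 25 nM; detection used donor plus acceptor beads, 10 µg/mL apiece, read by AlphaScreen after 30 min at room temperature.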
AmpC inh detg = AmpC beta-lactamase inhibition with detergent present. P00811. AmpC hydrolysis of nitrocefin, absorbance 480 nm, 0.01% Triton. Potency, µM (doses to about 114 µM), for inactives: at the highest dose activity change, negative = inhibition, usual class: inhibitors. 370,000 tested, 0.041% active;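 further: 0% = no-compound wells and -100% = no-enzyme wells; nearly all actives have a fitted effect of over 25% in size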
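20 mM phosphate pH 7.0 + 0.01% (detergent screen) or 0.0001% Triton X-100; 5.3 nM AmpC reagent; cpd preinc 15 min RT; nitrocefin (800 uM stock) to start; A480 q20 s × 4 min; Activity was normalised to no-enzyme and no-compound control wells.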
FMDV antiviral = foot and mouth disease virus antiviral activity; Potency, µM (doses to about 57.9 µM), inactives show at the top dose activity change, negative = inhibition, hits mostly inhibitors; 410,000 tested, 1.2% active; AID 1159524; FMDV antiviral cell-based qHTS; calls by dose curve; tested in HEK293T cells; further: read-out not given here; nearly all actives have a fitted effect of over 45% in size
Sm TGR block = inhibitors of Schistosoma mansoni thioredoxin glutathione reductase | Q962Y6 | purified TGR, DTNB reduction, TNB absorbance 405 nm | 360,000 tested, 3% active | AID 485364 | Potency, µM (series often up to 114 µM), for inactives: at the top dose activity change, negative = inhibition, most hits filed as inhibitors; further: nearly all actives have a fitted effect of over 60% in size
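Kinetic colorimetric format: TGR-catalysed, NADPH-driven DTNB reduction monitored via TNB absorbance. Enzyme dispensed at 20 nM; compound exposure 15 min at room temperature before reaction start.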
Numbers without * were called inactive; [ ] = another dose, or the depositor's remark. An excerpt weighted towards active compounds, which were near 4.1% of everything screened. Unless noted, the call rests on the fitted dose curve; in most records, active means well fitted curve in the direction sought with a large enough effect; inconclusive means small, poorly fitted or top-dose-only effect, or another doubt; inactive means no such curve, though single readings can be large; an effect the other way counts as inactive or inconclusive. Unless noted, on the % scale 0 is the no-effect control and ±100 the full control effect; potency means the concentration at half of the fitted maximal effect.

For CN1CCN(c2ncc3nc(-c4ccccc4)c(=O)n(Cc4ccc(F)cc4)c3n2)CC1 the results were FMDV antiviral -9%.
`O=C(C1CCC(CNc2nc(=S)[nH]c3ccccc23)CC1)N1CCN(c2ccc(F)cc2)CC1` (centres undefined) gave AmpC inh no detg -8%, AMA1-RON2 inh -9%, AmpC inh detg 5%, FMDV antiviral 18µM* and Sm TGR block -1%.
For COc1ccccc1CNc1ccc(-c2nc(-c3ccncc3)no2)cc1[N+](=O)[O-] the results were AmpC inh detg -10%, FMDV antiviral 0% and Sm TGR block -3%.
COc1ccc(N2C(=O)CC(n3c(CCCCO)nc4ccccc43)C2=O)cc1 (centres undefined) was read as AmpC inh no detg 15%, AMA1-RON2 inh 4%, AmpC inh detg 2%, FMDV antiviral -27% and Sm TGR block 8.9µM*.
`CC1=C(C(=O)Nc2cccnc2)C(c2cccc(F)c2)n2nc(SCc3ccccc3F)nc2N1` (centres undefined) gave AmpC inh detg -9%, FMDV antiviral 5% and Sm TGR block -5%.
CC(C)Sc1ncc(Cl)c(C(=O)N(Cc2ccc(N(C)C)cc2)C2CCS(=O)(=O)C2)n1 (centres undefined) was read as AmpC inh detg 10%, FMDV antiviral -23% and Sm TGR block -6%.
Screening S=c1[nH]c(-c2ccccc2)cn1/N=C/c1cccc2ccccc12 returned AmpC inh no detg 2.5µM*, AMA1-RON2 inh 47%, AmpC inh detg -1%, FMDV antiviral 13% and Sm TGR block -15%.
COc1ccc(CC(=O)Nc2ccc(OC)nc2)cc1 was read as AmpC inh no detg -3%, AMA1-RON2 inh 10%, AmpC inh detg -10%, FMDV antiviral 38% and Sm TGR block 4%.
Cc1ccc(NC(=O)CN2CCN(S(=O)(=O)c3ccc(C(C)C)cc3)CC2)cc1F was read as AmpC inh detg 11%, FMDV antiviral 0% and Sm TGR block 10%.
Cc1cc(NC(c2cccnc2)c2ccc3cccnc3c2O)no1 (centres undefined) was read as AmpC inh no detg -22%, AMA1-RON2 inh 20µM*, AmpC inh detg -9%, FMDV antiviral inconclusive and Sm TGR block 0%.
For COc1ccc(NC2CC(=O)N(c3ccc(C(=O)O)cc3)C2=O)cc1 (centres undefined) the results were AmpC inh no detg -14%, AMA1-RON2 inh 19%, AmpC inh detg -10%, FMDV antiviral 7% and Sm TGR block -33%.
Screening CCOC(=O)C1(Cc2cccc(OC)c2)CCCN(C(=O)c2cc(CC(C)C)[nH]n2)C1 (centres undefined) returned AmpC inh no detg 92%, AMA1-RON2 inh -14%, AmpC inh detg -5%, FMDV antiviral 18% and Sm TGR block 2%.
Screening C/C=C/c1cc(CN2CCN(c3ccccc3)CC2)c(O)c(OC)c1 returned AmpC inh no detg -16%, AMA1-RON2 inh -29%, AmpC inh detg -7%, FMDV antiviral -6% and Sm TGR block -27%.
Screening COc1ccc([C@]23Cc4cc(OC)c(OC)cc4C(O2)c2c(c4ccccc4oc2=O)O3)cc1 returned AmpC inh no detg -36%[11.4 µM], AmpC inh detg -6%[22.9 µM] and Sm TGR block 4µM*.
For CC(C)(C)c1ccc(S(=O)(=O)/N=C2\C=C(NS(=O)(=O)c3ccccc3)C(=O)c3ccccc32)cc1 the results were AmpC inh no detg -43%, AMA1-RON2 inh -20%, AmpC inh detg -7%, FMDV antiviral 28% and Sm TGR block -27%.
For CC(=O)c1ccc(S(=O)(=O)Nc2cccc(-c3ccc(N4CCCC4)nn3)c2)cc1 the results were AmpC inh detg 0%, FMDV antiviral 34% and Sm TGR block 1%.
Screening Fc1ccc(N2CCN(c3ncnc4c3nc3n4CCCC3)CC2)cc1 returned AmpC inh detg 2%, FMDV antiviral 1.8µM* and Sm TGR block inconclusive.
Screening Cc1cccc(C(=O)NC(=S)Nc2ccc(N3CCOCC3)cc2)c1 returned AmpC inh no detg -24%, AMA1-RON2 inh 0%, AmpC inh detg -9%, FMDV antiviral -9% and Sm TGR block 14µM*.
Screening COCCn1nnnc1C(c1cc2c(C)cc(C)cc2[nH]c1=O)N1CCCCCC1 (centres undefined) returned AmpC inh no detg 186%, AMA1-RON2 inh -6%, AmpC inh detg 4% and Sm TGR block 13µM*.
Screening Cc1ccc2ncc3c(-c4ccccc4)nn(CC(=O)NC4CCCCC4)c3c2c1 returned AmpC inh detg -4%, FMDV antiviral 1% and Sm TGR block 2%.
Cc1cc2cc(C(c3nnnn3Cc3ccco3)N3CCCCC3)c(=O)[nH]c2cc1C (centres undefined) was read as AmpC inh no detg -18%, AMA1-RON2 inh -12%, AmpC inh detg 3% and Sm TGR block 40µM*.
Screening CC(C)N=C1NN=C(c2cccs2)C(CC(=O)O)S1 (centres undefined) returned AmpC inh no detg -32%, AMA1-RON2 inh 54%, AmpC inh detg -4%, FMDV antiviral 2% and Sm TGR block 16µM*.
`CCCCSc1nc2c(cnn2-c2ccc(F)cc2)c(=O)[nH]1` gave AmpC inh no detg 40µM*, AMA1-RON2 inh -7%, AmpC inh detg inconclusive, FMDV antiviral -14% and Sm TGR block -1%.
O=C(OCc1cc(=O)n2nc(-c3cccs3)sc2n1)c1cccc(F)c1 was read as AmpC inh detg 19%, FMDV antiviral 0% and Sm TGR block 6%.
Screening Cc1ccc(C(=O)Nc2ccc(C(=O)N/N=C/c3c[nH]c4ccccc34)cc2)cc1 returned AmpC inh no detg -31%, AMA1-RON2 inh 26%, AmpC inh detg inconclusive, FMDV antiviral -7% and Sm TGR block -7%.
`O=C(NCCCN1CCN(c2ccccc2)CC1)c1nnc(Cc2ccc(F)cc2)o1` gave AmpC inh detg 23%, FMDV antiviral -29% and Sm TGR block 7%.
Screening C=CCc1cc(C=C2C(=O)N(C)C(=O)N(C)C2=O)cc(OCC)c1OCc1ccccc1 returned AmpC inh no detg -15%, AMA1-RON2 inh -3%[2.32 µM], AmpC inh detg -2%, FMDV antiviral -29% and Sm TGR block 32µM*.
Cc1cc(C)c(C)c(S(=O)(=O)ON2C(=O)c3ccccc3C2=O)c1C was read as AmpC inh no detg -41%, AMA1-RON2 inh -4%, AmpC inh detg 56µM*, FMDV antiviral inconclusive and Sm TGR block 1.4µM*.
`CC1(C(=O)OCC(=O)Nc2ccc(C(N)=O)cc2)CC1(Cl)Cl` (centres undefined) gave AmpC inh no detg -25%, AMA1-RON2 inh -3%, AmpC inh detg -1%, FMDV antiviral 1% and Sm TGR block 9%.
Screening Cc1ccc(OCCn2cc(C(=O)c3ccco3)c3ccccc32)cc1C returned AmpC inh detg -7%, FMDV antiviral -21% and Sm TGR block 6%.
